# The source made the active and inactive calls.
# Assays:
# [1] = tested on: PRMT1 (protein arginine N-methyltransferase 1); experiment: PRMT1 binders on small-molecule microarrays, primary screen, biochemical, small-molecule microarray, 635 nm fluorescence (AID 1088); conditions: small-molecule microarray binding, higher = more signal;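 further: binding of Prmt1 protein to compounds spotted on small-molecule microarray slides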
# [2] = yeast growth modulation, basal conditions, primary screen, YJM789 clinical isolate, OD600, 24 h (AID 1089);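 further: growth of clinical yeast isolate S. cerevisiae YJM 789 seeded 1000 cells per well; test concentration not given here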; conditions: S. cerevisiae YJM789 growth, higher = more signal, called active from +8 up or from −8 down
# [3] = fission yeast growth modulation, primary screen, strain 972, OD600, 24 h, no modulator (AID 1090);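 further: basal condition with compound alone and no growth modifier present; test concentration not given here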; conditions: S. pombe 972 growth, higher = more signal, called active from +8 up or from −8 down
# [4] = S. cerevisiae growth modulation with rapamycin, primary screen, strain BY4716, OD600, 96 h (AID 1091); conditions: higher = more signal, called active from +8 up or from −8 down; further: test concentration not given here
# [5] = target: Torsin-1A-interacting protein 2 (Homo sapiens) (UniProt Q8NFQ8); experiment: LULL1 binders on small-molecule microarray, primary screen, cell lysate, human LULL1 lysate, 635/667 nm fluorescence (AID 1092); conditions: hLULL1 lysate binding, 635 nm fluorescence, higher = more signal;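 further: probe is lysate of COS7 cells overexpressing human LULL1; score merges per-feature 667 nm fluorescence with signal-to-noise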
# [6] = E. coli growth modulation, two-sided OD650, primary screen, E. coli filamentation project, strain DRC41, 24 h (AID 1093); conditions: OD650, 24 h, higher = more signal, called active from +8 up or from −8 down;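 further: MC1000 strain lacking acrAB efflux and sulA so SOS filamentation is blocked; test concentration not given here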
# [7] = small-molecule microarray binders of probe aLefty2, primary screen, biochemical, biotinylated probe, 635/667 nm fluorescence (AID 1094); conditions: higher = more signal;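 further: score merges spot fluorescence near 667 nm with spot signal-to-noise ratio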
# [8] = tested on: Noggin (protein binding on small-molecule microarray); experiment: Noggin binders on small-molecule microarray, primary screen, biochemical, 635/667 nm fluorescence (AID 1095); conditions: 635 nm fluorescence, higher = more signal;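 further: score merges 667 nm feature fluorescence with signal to noise over triplicate slides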
# [9] = target: Neurogenic locus notch homolog protein 3 (Homo sapiens) (UniProt Q9UM47); experiment: NOTCH3 binders on small-molecule microarray, primary screen, biochemical, 635/667 nm fluorescence (AID 1096); conditions: NOTCH3 binding, 635 nm fluorescence, higher = more signal
# [10] = small-molecule microarray binders of probe aEGFR, primary screen, biochemical, biotinylated probe, 635/667 nm fluorescence (AID 1097); conditions: higher = more signal;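 further: probe is a biotinylated anti-EGFR antibody binding compounds printed on slides; score combines fluorescence near 667 nm and signal to noise of each spot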
# [11] = tested on: Plasmodium falciparum Sir2 (PF13_0152, Sir2A); experiment: pfSir2 binders on small-molecule microarrays, primary screen, biochemical, small-molecule microarray, 635 nm fluorescence (AID 1098); conditions: small-molecule microarray binding, fluorescence 635 nm; higher = more signal;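 further: score merges spot fluorescence intensity with its signal-to-noise ratio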
# [12] = small-molecule microarray binders of probe aDKK1, primary screen, biochemical, biotinylated probe, 635/667 nm fluorescence (AID 1099); conditions: higher = more signal;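 further: score merges 667nm spot fluorescence with signal to noise across triplicate slides; reference of the scale not given here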
# [13] = small-molecule microarray binders of probe aCHRDL2, primary screen, biochemical, biotinylated probe, 635/667 nm fluorescence (AID 1100); conditions: higher = more signal
# [14] = splicing luciferase reporter signal modulators, primary screen, spliceosome inhibition project, cell-based, HEK293, splice +/- reporter (AID 1101); conditions: luminescence, 24 h, higher = more signal, called active from +8 up or from −8 down;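 further: HEK293 cells carrying a splicing-competent luciferase reporter gene; test concentration not given here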
# [15] = target: Fibroblast growth factor 10 (Homo sapiens) (UniProt O15520); experiment: FGF10 binders on small-molecule microarrays, primary screen, biochemical, small-molecule microarray, 635 nm fluorescence (AID 1102); conditions: FGF10 binding, fluorescence 635 nm, higher = more signal
# [16] = tested on: glycogen synthase kinase-3 (GSK3A per assay name; protocol says GSK3B); experiment: GSK3 binders on small-molecule microarrays, primary screen, biochemical, small-molecule microarray, 635 nm fluorescence, GSK3A (AID 1103); conditions: small-molecule microarray binding, fluorescence 635 nm; higher = more signal; further: the record names both GSK3A and GSK3B
# [17] = target: Epidermal growth factor receptor (Homo sapiens) (UniProt P00533); experiment: EGFR binders on small-molecule microarrays, primary screen, biochemical, small-molecule microarray, 635 nm fluorescence (AID 1104); conditions: EGFR binding, higher = more signal;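 further: score merges 667 nm emission intensity with spot signal to noise over triplicate slides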
# [18] = target: Follistatin-related protein 3 (Homo sapiens) (UniProt O95633); experiment: FSTL3 binders on small-molecule microarrays, primary screen, biochemical, small-molecule microarray, 635 nm fluorescence (AID 1105); conditions: FSTL3 binding, higher = more signal;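 further: score merges emission near 667 nm and signal to noise per printed spot across three slides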
# [19] = target: Dickkopf-related protein 1 (Homo sapiens) (UniProt O94907); experiment: DKK1 binders on small-molecule microarrays, primary screen, biochemical, small-molecule microarray, 635 nm fluorescence scan (AID 1106); conditions: DKK1 binding, higher = more signal;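 further: score merges emission near 667 nm with signal to noise over three replicate slides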
# [20] = tested on: Inhibin beta A chain (activin A); experiment: INHBA (activin A) binders on microarrays, primary screen, biochemical, small-molecule microarray, 635 nm fluorescence scan (AID 1107); conditions: small-molecule microarray binding, higher = more signal;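 further: mouse activin A protein probed at 4.33 µg/mL on printed slides; score merges bound-protein fluorescence near 667 nm with spot signal-to-noise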
# Chain of Neurogenic locus notch homolog protein 3 (Homo sapiens) (Q9UM47 whole entry, looked up): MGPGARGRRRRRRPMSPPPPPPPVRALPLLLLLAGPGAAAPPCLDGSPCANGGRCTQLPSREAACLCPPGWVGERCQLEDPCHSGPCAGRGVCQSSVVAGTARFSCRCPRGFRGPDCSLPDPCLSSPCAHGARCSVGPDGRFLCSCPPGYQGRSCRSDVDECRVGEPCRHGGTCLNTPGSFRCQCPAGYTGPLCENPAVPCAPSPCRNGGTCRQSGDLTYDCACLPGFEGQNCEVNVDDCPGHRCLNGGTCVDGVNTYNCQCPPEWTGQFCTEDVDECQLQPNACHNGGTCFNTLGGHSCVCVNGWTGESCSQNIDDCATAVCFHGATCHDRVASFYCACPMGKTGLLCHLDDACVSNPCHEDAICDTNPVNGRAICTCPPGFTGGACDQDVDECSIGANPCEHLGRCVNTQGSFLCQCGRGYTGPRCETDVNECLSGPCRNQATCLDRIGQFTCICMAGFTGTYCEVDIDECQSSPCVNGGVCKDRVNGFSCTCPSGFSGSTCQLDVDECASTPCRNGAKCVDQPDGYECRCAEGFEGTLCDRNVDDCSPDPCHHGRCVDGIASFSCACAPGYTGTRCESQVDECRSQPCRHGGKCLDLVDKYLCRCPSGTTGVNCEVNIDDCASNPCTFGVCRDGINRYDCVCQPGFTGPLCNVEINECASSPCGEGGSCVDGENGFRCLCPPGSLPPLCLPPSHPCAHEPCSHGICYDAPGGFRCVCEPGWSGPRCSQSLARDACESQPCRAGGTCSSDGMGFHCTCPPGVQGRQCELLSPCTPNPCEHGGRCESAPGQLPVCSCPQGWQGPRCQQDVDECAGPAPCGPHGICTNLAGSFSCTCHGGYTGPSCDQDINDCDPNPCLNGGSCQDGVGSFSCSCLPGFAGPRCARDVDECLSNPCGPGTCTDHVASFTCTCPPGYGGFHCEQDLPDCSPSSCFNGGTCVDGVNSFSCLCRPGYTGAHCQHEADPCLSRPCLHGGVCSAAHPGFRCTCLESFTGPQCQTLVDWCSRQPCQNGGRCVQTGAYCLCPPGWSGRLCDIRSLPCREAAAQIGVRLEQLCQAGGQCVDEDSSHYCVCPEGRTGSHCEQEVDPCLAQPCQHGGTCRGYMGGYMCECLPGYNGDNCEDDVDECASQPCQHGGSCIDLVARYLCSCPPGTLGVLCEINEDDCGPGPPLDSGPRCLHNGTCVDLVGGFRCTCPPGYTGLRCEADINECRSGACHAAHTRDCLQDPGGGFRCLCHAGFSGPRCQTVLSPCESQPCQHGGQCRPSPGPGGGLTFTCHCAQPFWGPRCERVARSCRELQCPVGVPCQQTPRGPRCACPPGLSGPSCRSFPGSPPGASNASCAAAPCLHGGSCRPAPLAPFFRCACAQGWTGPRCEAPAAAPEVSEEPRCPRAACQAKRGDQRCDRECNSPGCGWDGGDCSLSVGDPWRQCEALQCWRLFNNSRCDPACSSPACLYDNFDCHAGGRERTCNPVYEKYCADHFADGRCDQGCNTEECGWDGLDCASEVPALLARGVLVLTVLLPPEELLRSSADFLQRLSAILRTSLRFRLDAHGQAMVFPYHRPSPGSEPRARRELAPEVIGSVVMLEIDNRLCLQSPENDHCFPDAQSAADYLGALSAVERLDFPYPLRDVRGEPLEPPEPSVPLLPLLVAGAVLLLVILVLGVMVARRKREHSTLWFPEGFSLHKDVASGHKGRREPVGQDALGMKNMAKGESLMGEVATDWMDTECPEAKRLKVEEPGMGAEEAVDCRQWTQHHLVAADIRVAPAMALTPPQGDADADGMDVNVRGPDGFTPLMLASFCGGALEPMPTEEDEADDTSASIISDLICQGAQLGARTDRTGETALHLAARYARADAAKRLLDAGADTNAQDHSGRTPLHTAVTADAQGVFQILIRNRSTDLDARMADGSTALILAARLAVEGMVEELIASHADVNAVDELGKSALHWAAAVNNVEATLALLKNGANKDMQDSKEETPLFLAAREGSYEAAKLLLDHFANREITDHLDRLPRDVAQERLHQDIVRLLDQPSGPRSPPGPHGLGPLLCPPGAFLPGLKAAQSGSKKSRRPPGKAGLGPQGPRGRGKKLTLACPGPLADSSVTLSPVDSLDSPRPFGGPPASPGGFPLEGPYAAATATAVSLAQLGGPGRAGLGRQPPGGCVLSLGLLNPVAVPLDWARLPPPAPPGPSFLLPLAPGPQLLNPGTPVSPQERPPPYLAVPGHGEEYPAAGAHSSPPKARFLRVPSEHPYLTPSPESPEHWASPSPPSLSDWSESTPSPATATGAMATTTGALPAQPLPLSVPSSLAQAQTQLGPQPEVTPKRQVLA
# Chain of Epidermal growth factor receptor (Homo sapiens) (P00533 whole entry, looked up): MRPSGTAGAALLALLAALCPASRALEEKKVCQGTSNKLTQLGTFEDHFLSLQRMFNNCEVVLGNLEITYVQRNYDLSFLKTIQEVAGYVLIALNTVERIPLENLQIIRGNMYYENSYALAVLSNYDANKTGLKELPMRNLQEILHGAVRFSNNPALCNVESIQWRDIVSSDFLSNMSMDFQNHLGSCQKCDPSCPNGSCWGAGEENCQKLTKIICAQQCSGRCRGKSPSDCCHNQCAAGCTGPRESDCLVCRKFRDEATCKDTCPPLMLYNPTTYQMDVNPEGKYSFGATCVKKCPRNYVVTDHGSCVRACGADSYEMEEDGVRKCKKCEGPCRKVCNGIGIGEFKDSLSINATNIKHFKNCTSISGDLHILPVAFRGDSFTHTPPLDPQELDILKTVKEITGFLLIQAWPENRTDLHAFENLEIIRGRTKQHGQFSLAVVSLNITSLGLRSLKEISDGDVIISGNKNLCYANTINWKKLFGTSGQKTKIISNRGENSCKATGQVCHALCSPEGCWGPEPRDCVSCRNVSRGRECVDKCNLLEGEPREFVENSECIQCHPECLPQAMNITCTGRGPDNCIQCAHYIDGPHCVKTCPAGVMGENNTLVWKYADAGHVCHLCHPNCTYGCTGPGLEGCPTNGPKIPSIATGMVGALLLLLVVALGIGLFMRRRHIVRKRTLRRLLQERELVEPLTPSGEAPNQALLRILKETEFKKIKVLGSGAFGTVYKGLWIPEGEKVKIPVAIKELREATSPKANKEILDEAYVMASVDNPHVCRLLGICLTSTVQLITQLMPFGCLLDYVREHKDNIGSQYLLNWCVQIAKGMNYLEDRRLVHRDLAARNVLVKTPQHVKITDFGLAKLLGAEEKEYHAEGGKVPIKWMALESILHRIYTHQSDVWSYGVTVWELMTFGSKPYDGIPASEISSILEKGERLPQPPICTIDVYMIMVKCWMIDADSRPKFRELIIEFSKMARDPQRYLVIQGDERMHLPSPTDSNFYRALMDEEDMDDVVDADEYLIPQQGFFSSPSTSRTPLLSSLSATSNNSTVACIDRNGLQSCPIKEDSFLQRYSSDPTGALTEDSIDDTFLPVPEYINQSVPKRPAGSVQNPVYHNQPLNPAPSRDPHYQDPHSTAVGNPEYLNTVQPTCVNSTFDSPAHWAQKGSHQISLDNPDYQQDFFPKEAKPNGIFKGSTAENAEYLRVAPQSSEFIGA
# Chain of Torsin-1A-interacting protein 2 (Homo sapiens) (Q8NFQ8 whole entry, looked up): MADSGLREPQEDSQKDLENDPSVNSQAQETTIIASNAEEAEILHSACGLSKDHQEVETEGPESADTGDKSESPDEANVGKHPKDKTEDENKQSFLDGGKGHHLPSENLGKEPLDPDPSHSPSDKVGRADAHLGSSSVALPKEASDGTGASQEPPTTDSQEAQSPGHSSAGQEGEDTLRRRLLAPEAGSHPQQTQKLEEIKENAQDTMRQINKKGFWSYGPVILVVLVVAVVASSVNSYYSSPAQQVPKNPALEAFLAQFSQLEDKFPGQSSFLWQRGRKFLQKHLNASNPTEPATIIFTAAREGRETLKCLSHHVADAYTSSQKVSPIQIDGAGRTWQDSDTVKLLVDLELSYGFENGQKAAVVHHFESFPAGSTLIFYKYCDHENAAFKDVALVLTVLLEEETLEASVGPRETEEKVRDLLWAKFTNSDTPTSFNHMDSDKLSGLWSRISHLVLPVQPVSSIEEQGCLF
# Chain of Fibroblast growth factor 10 (Homo sapiens) (O15520 whole entry, looked up): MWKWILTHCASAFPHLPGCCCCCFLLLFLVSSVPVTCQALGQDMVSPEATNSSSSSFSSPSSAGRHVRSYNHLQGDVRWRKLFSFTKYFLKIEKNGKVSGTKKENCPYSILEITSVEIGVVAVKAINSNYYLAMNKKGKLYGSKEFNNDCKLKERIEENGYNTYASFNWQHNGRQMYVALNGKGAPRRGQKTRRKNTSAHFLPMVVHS
# Chain of Dickkopf-related protein 1 (Homo sapiens) (O94907 whole entry, looked up): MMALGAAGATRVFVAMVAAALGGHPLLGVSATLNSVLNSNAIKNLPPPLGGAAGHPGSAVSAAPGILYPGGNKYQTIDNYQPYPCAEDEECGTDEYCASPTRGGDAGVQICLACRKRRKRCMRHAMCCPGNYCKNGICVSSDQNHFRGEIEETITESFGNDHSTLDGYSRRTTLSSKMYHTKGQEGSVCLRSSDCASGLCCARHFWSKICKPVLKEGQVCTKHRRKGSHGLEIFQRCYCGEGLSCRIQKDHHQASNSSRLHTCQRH
# Chain of Follistatin-related protein 3 (Homo sapiens) (O95633 whole entry, looked up): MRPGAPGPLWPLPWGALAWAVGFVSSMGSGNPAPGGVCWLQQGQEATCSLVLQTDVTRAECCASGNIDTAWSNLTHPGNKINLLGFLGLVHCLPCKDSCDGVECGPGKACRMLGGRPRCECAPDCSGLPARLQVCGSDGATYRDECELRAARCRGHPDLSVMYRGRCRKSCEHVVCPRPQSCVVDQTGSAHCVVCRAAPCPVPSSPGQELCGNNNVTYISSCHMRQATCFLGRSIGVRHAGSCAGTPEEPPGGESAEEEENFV
smiles,measurement,setting,value
COC(=O)[C@@H]1CC[C@@H](C)[C@H](c2ccc(Br)cc2)N1,composite z-score,[1],0.265
same,z-score,[2],0.0156 (inactive)
same,z-score,[3],-0.179 (inactive)
same,z-score,[4],-0.116 (inactive)
same,composite z-score,[5],-0.188
same,z-score,[6],0.104 (inactive)
same,composite z-score,[7],-0.0943
same,composite z-score,[8],0.255
same,composite z-score,[9],-0.275
same,composite z-score,[10],-0.125
same,composite z-score,[11],0.644
same,composite z-score,[12],-0.013
same,composite z-score,[13],-0.0951
same,z-score,[14],-0.203 (inactive)
same,composite z-score,[15],-0.0342
same,composite z-score,[16],-0.0839
same,composite z-score,[17],0.185
same,composite z-score,[18],-0.155
same,composite z-score,[19],0.133
same,composite z-score,[20],0.987
CCO[C@H](c1cc(OC)cc([N+](=O)[O-])c1OC)[C@H](C)C=CCC(=O)OC,composite z-score,[1],1.11
same,z-score,[2],-0.57 (inactive)
same,z-score,[3],-1.18 (inactive)
same,z-score,[4],-0.187 (inactive)
same,composite z-score,[5],-0.746
same,z-score,[6],0.545 (inactive)
same,composite z-score,[7],-0.233
same,composite z-score,[8],0.927
same,composite z-score,[9],0.0565
same,composite z-score,[10],-0.123
same,composite z-score,[11],0.54
same,composite z-score,[12],-0.295
same,composite z-score,[13],-0.776
same,z-score,[14],0.402 (inactive)
same,composite z-score,[15],0.0681
same,composite z-score,[16],0.117
same,composite z-score,[17],0.147
same,composite z-score,[18],0.385
same,composite z-score,[19],0.505
same,composite z-score,[20],0.0666
CCN1C(=O)[C@H]2[C@H]3[C@H](O)[C@H](O)CC(=O)[C@@H]3CC[C@H]2C1=O,composite z-score,[1],0.705
same,z-score,[2],0.0074 (inactive)
same,z-score,[3],-0.268 (inactive)
same,z-score,[4],-0.139 (inactive)
same,composite z-score,[5],1.36
same,z-score,[6],0.439 (inactive)
same,composite z-score,[7],-0.145
same,composite z-score,[8],0.441
same,composite z-score,[9],0.717
same,composite z-score,[10],-0.0115
same,composite z-score,[11],0.677
same,composite z-score,[12],-0.22
same,composite z-score,[13],-0.478
same,z-score,[14],-0.0387 (inactive)
same,composite z-score,[15],0.492
same,composite z-score,[16],0.692
same,composite z-score,[17],0.555
same,composite z-score,[18],0.688
same,composite z-score,[19],0.396
same,composite z-score,[20],-0.167
Cc1cc2c(nc1C)CCCCN2CC(C)ON=C[C@@H](C)[C@H](OCc1ccccc1)C(C)C (stereo not given in full),composite z-score,[1],-0.766
same,z-score,[2],-0.715 (inactive)
same,z-score,[3],-14.4 (active)
same,z-score,[4],0.365 (inactive)
same,composite z-score,[5],-1.02
same,z-score,[6],0.162 (inactive)
same,composite z-score,[7],-0.204
same,composite z-score,[8],-0.913
same,composite z-score,[9],-1.01
same,composite z-score,[10],-0.3
same,composite z-score,[11],-0.504
same,composite z-score,[12],-0.873
same,composite z-score,[13],-0.122
same,z-score,[14],-0.037 (inactive)
same,composite z-score,[15],-1.92
same,composite z-score,[16],-1.05
same,composite z-score,[17],-1.85
same,composite z-score,[18],-0.934
same,composite z-score,[19],-0.969
same,composite z-score,[20],0.911
CC(CCN1CCCCc2nc(C)c(C)cc21)=NOC[C@@H](O)COCc1ccco1,composite z-score,[1],1.3
same,z-score,[2],-1.35 (inactive)
same,z-score,[3],0.527 (inactive)
same,z-score,[4],-0.119 (inactive)
same,composite z-score,[5],-0.58
same,z-score,[6],0.742 (inactive)
same,composite z-score,[7],-0.0042
same,composite z-score,[8],1.21
same,composite z-score,[9],0.876
same,composite z-score,[10],0.592
same,composite z-score,[11],1.19
same,composite z-score,[12],-0.286
same,composite z-score,[13],-1.58
same,z-score,[14],0.44 (inactive)
same,composite z-score,[15],1.26
same,composite z-score,[16],1.34
same,composite z-score,[17],1.74
same,composite z-score,[18],1.52
same,composite z-score,[19],2
same,composite z-score,[20],1.79
O=C1[C@H]2[C@H]3[C@H](O)[C@H](O)CC(=NOC[C@@H](O)COCc4ccco4)[C@H]3CC[C@H]2C(=O)N1c1ccc(F)cc1F,composite z-score,[1],-0.012
same,z-score,[2],-3.68 (inactive)
same,z-score,[3],-1.99 (inactive)
same,z-score,[4],-1.97 (inactive)
same,composite z-score,[5],-0.701
same,z-score,[6],-1.13 (inactive)
same,composite z-score,[7],-0.469
same,composite z-score,[8],-0.349
same,composite z-score,[9],-0.927
same,composite z-score,[10],-0.165
same,composite z-score,[11],-0.295
same,composite z-score,[12],0.0973
same,composite z-score,[13],-0.901
same,z-score,[14],-2.86 (inactive)
same,composite z-score,[15],-0.921
same,composite z-score,[16],0.0894
same,composite z-score,[17],-0.553
same,composite z-score,[18],-0.529
same,composite z-score,[19],-0.301
same,composite z-score,[20],-0.413
O=C1C2=CC[C@H]3C(=O)N(c4cccc(Oc5ccccc5)c4)C(=O)[C@H]3[C@H]2[C@H](O)[C@@H]2O[C@H]12,composite z-score,[1],0.435
same,z-score,[2],0.135 (inactive)
same,z-score,[3],-0.974 (inactive)
same,z-score,[4],-0.147 (inactive)
same,composite z-score,[5],-0.122
same,z-score,[6],-0.425 (inactive)
same,composite z-score,[7],-0.139
same,composite z-score,[8],0.744
same,composite z-score,[9],0.92
same,composite z-score,[10],-0.0219
same,composite z-score,[11],0.237
same,composite z-score,[12],-0.372
same,composite z-score,[13],-0.37
same,z-score,[14],14.7 (active)
same,composite z-score,[15],0.635
same,composite z-score,[16],0.393
same,composite z-score,[17],0.299
same,composite z-score,[18],0.666
same,composite z-score,[19],0.655
same,composite z-score,[20],-0.0639
CO[C@H]1COC(=O)[C@@H](C)COC(=O)[C@H](COCc2ccccc2)NC(=O)CC=C[C@H]1C,composite z-score,[1],0.409
same,z-score,[2],0.0827 (inactive)
same,z-score,[3],-0.704 (inactive)
same,z-score,[4],0.007 (inactive)
same,composite z-score,[5],-1.28
same,z-score,[6],0.456 (inactive)
same,composite z-score,[7],-0.128
same,composite z-score,[8],0.98
same,composite z-score,[9],-0.944
same,composite z-score,[10],-0.196
same,composite z-score,[11],0.641
same,composite z-score,[12],-0.492
same,composite z-score,[13],-0.828
same,z-score,[14],0.104 (inactive)
same,composite z-score,[15],0.121
same,composite z-score,[16],-0.523
same,composite z-score,[17],0.039
same,composite z-score,[18],0.678
same,composite z-score,[19],0.705
same,composite z-score,[20],2.01
CC(CCN1CCc2nc(-c3ccccc3)c(-c3ccccc3)cc2C1)=NOC[C@@H](O)[C@H]1O[C@@H]2OC(C)(C)O[C@@H]2[C@H]1O,composite z-score,[1],1.53
same,z-score,[2],-0.987 (inactive)
same,z-score,[3],-4.63 (inactive)
same,z-score,[4],-4.56 (inactive)
same,composite z-score,[5],1.78
same,z-score,[6],1.23 (inactive)
same,composite z-score,[7],-0.342
same,composite z-score,[8],0.449
same,composite z-score,[9],0.41
same,composite z-score,[10],-0.0409
same,composite z-score,[11],0.525
same,composite z-score,[12],-0.414
same,composite z-score,[13],-0.395
same,z-score,[14],0.662 (inactive)
same,composite z-score,[15],0.743
same,composite z-score,[16],0.587
same,composite z-score,[17],0.28
same,composite z-score,[18],0.583
same,composite z-score,[19],0.341
same,composite z-score,[20],0.376
CO[C@H]1COC(=O)CC=C[C@H](C)[C@@H](OC)COC(=O)[C@H](C)COC(=O)CC=C[C@@H]1C,composite z-score,[1],0.765
same,z-score,[2],0.395 (inactive)
same,z-score,[3],-0.425 (inactive)
same,z-score,[4],0.567 (inactive)
same,composite z-score,[5],-0.344
same,z-score,[6],0.683 (inactive)
same,composite z-score,[7],-0.268
same,composite z-score,[8],1.76
same,composite z-score,[9],-0.292
same,composite z-score,[10],-0.0439
same,composite z-score,[11],0.661
same,composite z-score,[12],-0.822
same,composite z-score,[13],-1.53
same,z-score,[14],-0.0334 (inactive)
same,composite z-score,[15],0.0773
same,composite z-score,[16],0.429
same,composite z-score,[17],1.36
same,composite z-score,[18],1.1
same,composite z-score,[19],1.78
same,composite z-score,[20],1.52

# — PubChem BioAssay
